Experimental data as given in publication PMC4336329 (PLoS ONE, 2015).
Screen size: about 310,000 compounds; about 14,000 (4.5%) showed an effect of 50% or more. Effects have a minus sign here. This excerpt belongs to a sample that is enriched for strong results.

These molecules were tested against human ether-à-go-go-related gene (hERG) potassium channel (human, UniProt Q12809) (assay: primary screen, population patch clamp on CHO cells stably expressing hERG; higher = less effect of the substance).
Sequence of human ether-à-go-go-related gene (hERG) potassium channel (Q12809 whole entry, looked up): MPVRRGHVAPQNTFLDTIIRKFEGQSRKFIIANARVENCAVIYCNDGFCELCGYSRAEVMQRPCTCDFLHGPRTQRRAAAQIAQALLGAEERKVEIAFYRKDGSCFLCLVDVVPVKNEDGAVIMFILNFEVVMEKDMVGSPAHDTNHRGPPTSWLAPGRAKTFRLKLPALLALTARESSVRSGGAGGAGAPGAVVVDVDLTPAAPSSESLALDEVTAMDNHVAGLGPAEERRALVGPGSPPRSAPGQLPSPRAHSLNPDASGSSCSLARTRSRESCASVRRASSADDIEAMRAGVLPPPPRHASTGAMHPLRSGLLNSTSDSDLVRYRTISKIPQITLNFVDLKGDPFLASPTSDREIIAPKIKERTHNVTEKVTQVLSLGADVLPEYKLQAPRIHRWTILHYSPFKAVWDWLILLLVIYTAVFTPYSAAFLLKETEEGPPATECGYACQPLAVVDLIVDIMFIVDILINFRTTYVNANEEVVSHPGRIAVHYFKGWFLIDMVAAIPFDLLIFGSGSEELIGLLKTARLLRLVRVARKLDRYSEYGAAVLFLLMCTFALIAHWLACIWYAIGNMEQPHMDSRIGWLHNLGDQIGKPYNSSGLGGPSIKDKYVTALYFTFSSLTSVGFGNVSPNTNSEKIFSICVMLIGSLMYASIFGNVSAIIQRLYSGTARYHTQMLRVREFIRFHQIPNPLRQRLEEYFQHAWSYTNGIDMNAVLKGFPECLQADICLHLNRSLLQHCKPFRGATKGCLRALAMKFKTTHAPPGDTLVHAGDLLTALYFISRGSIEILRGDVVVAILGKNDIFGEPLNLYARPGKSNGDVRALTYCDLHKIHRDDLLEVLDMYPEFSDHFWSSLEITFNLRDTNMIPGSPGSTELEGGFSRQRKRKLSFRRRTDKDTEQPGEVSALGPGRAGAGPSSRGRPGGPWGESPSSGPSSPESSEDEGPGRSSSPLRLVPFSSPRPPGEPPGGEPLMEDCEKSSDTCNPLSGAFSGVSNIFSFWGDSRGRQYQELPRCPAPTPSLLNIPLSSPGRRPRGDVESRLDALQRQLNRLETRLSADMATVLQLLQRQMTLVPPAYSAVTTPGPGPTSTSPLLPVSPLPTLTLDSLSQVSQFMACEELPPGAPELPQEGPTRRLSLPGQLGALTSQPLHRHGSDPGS
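Note: peak tail current of the secondary pulse compared with the same well before compound.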

Q: For `Cc1cc(NC(=O)C2CCCN2C(=O)Nc2c(C)cccc2C)ccc1-n1cnnn1` (stereo not drawn), which “hERG current change (%, negative = inhibition) at 10uM” value is on record?
A: The value was -10.9%.

Q: With `CC(=O)c1ccc(Nc2nc(C)cc(C)n2)cc1` as the molecule, how does the “hERG current change (%, negative = inhibition) at 10uM” value read?
A: Its value is 4.62%.

Q: For `CC(CNC(=O)c1cc(COc2c(F)cccc2F)on1)Oc1cccnc1` (stereo not drawn), which “hERG current change (%, negative = inhibition) at 10uM” value is on record?
A: The value was -18.6%.

Q: For `CCOc1ccc(N2CC(C(=O)N3CC(C)OC(C)C3)CC2=O)cc1` (stereo not drawn), which “hERG current change (%, negative = inhibition) at 10uM” value is on record?
A: Its value is 20%.

Q: How did the “hERG current change (%, negative = inhibition) at 10uM” value turn out when `CCOc1ccc(CCNC(=O)COC(=O)C2CCN(c3ccc(C(F)(F)F)cn3)CC2)cc1OCC` was run?
A: Its value is -10.9%.

Q: For `CC1(C)CC(=O)C(C=NCCN2CCN(C(=O)c3ccc(F)cc3)CC2)=C(O)C1`, which “hERG current change (%, negative = inhibition) at 10uM” value is on record?
A: The value was -21.1%.

Q: Which “hERG current change (%, negative = inhibition) at 10uM” value does the source give for `COc1ccc(-n2c(Cc3cccn3C)nnc2SCC(=O)Nc2ccc(C)cc2)cc1` here?
A: Its value is -26.4%.

Q: How did the “hERG current change (%, negative = inhibition) at 10uM” value turn out when `CCOC(=O)C1CCN(Cc2nc(-c3ccc(OC)c(OC)c3)no2)CC1` was run?
A: The value was 2.83%.

Q: Which “hERG current change (%, negative = inhibition) at 10uM” value does the source give for `O=C(C1CCN(S(=O)(=O)c2ccccc2)CC1)N1CCC1` here?
A: Its value is 12.3%.

Q: With `CC(=O)c1cc(CN2CCN(C3CCN(C(C)C)CC3)C(CCO)C2)cs1` (stereo not drawn) as the molecule, how does the “hERG current change (%, negative = inhibition) at 10uM” value read?
A: Its value is -3.56%.

Q: How did the “hERG current change (%, negative = inhibition) at 10uM” value turn out when `O=C(CC1C(=O)CCCC1=O)c1ccccc1` was run?
A: The value was 25.1%.

Q: With `CCOc1ccccc1C(=O)NC1CC2CCCC(C1)N2C1CC1` (stereo not drawn) as the molecule, how does the “hERG current change (%, negative = inhibition) at 10uM” value read?
A: Its value is -19%.

Q: How did the “hERG current change (%, negative = inhibition) at 10uM” value turn out when `Cc1nn2c(N3CCOCC3)c3c(nc2c1-c1ccccc1)CCCC3` was run?
A: The value was -14.8%.

Q: `N=c1c(C(=O)NC2CCCCC2)cc2c(=O)n3ccccc3nc2n1CC1CCCO1` (stereo not drawn) was tested. Which “hERG current change (%, negative = inhibition) at 10uM” value did it give?
A: The value was -74.9%.

Q: `CN(CC(=O)Nc1cccc(F)c1)C(=O)CCc1nc2ccccc2c(=O)[nH]1` was tested. Which “hERG current change (%, negative = inhibition) at 10uM” value did it give?
A: The value was 2.42%.

Q: `O=C(c1ccc([N+](=O)[O-])cc1)N1CCN(C(=O)c2ccco2)CC1` was tested. Which “hERG current change (%, negative = inhibition) at 10uM” value did it give?
A: The value was -47.4%.

Q: For `OCCCNc1nc(-c2ccc(Cl)cc2)nc2ccccc12`, which “hERG current change (%, negative = inhibition) at 10uM” value is on record?
A: Its value is -63.1%.

Q: With `CCOC(=O)c1c(CN2CCCCC2)oc2ccc(OC)cc12` as the molecule, how does the “hERG current change (%, negative = inhibition) at 10uM” value read?
A: The value was -61.6%.

Q: Which “hERG current change (%, negative = inhibition) at 10uM” value does the source give for `Cc1csc(=O)n1CC(=O)OC(C)C(=O)Nc1ccc(F)c(F)c1F` (stereo not drawn) here?
A: The value was -4.29%.

Q: `Cc1cccc(OCC(=O)NNC(=O)C2CCN(c3ncnc4sc(C)c(C)c34)CC2)c1` was tested. Which “hERG current change (%, negative = inhibition) at 10uM” value did it give?
A: Its value is -48.2%.

Q: For `CCc1nnc(NC(=O)CN2CCN(Cc3cccc(Cl)c3)CC2)s1`, which “hERG current change (%, negative = inhibition) at 10uM” value is on record?
A: The value was -8.15%.

Q: `CCC1(c2ccccc2)NC(=O)N(CC(=O)Nc2cc(Cl)ccc2N2CCN(C)CC2)C1=O` (stereo not drawn) was tested. Which “hERG current change (%, negative = inhibition) at 10uM” value did it give?
A: The value was -60.8%.

Q: With `O=c1cc(-c2ccc(O)c(-c3c(O)cc(O)c4c(=O)cc(-c5ccc(O)cc5)oc34)c2)oc2cc(O)cc(O)c12` as the molecule, how does the “hERG current change (%, negative = inhibition) at 10uM” value read?
A: Its value is -7.09%.

Q: For `O=C(CCN1C(=O)S/C(=C\c2cccs2)C1=O)Nc1nccs1`, which “hERG current change (%, negative = inhibition) at 10uM” value is on record?
A: Its value is 9.41%.

Q: Which “hERG current change (%, negative = inhibition) at 10uM” value does the source give for `COc1cc(C(=O)N/N=C/c2ccc(OC(=O)c3ccccc3Cl)cc2)ccc1O` here?
A: The value was -10.5%.

Q: `COc1ccc(-c2cc(C)no2)cc1S(=O)(=O)NCCCN1CCCCCC1` was tested. Which “hERG current change (%, negative = inhibition) at 10uM” value did it give?
A: Its value is -17.4%.

Q: `Cc1ccc(/C=C/C(=O)N2CCCN(C(=O)/C=C/c3ccc(C)cc3)CC2)cc1` was tested. Which “hERG current change (%, negative = inhibition) at 10uM” value did it give?
A: The value was -74.8%.

Q: How did the “hERG current change (%, negative = inhibition) at 10uM” value turn out when `O=C(N/N=C/c1cccc(OC(=O)c2ccccc2Cl)c1)c1cccnc1` was run?
A: The value was -17%.

Q: For `CS(=O)(=O)Nc1ccc(C(=O)CC(=O)Nc2ccc([N+](=O)[O-])cc2)cc1`, which “hERG current change (%, negative = inhibition) at 10uM” value is on record?
A: Its value is -60.7%.

Q: `Cc1c(CCOC(=O)CC23CC4CC(CC(C4)C2)C3)sc[n+]1CC(=O)c1ccc(Br)cc1.[Br-]` was tested. Which “hERG current change (%, negative = inhibition) at 10uM” value did it give?
A: Its value is -75.1%.

Q: How did the “hERG current change (%, negative = inhibition) at 10uM” value turn out when `Cc1cccnc1NC(=O)Nc1ccc(Cl)cc1` was run?
A: Its value is 9.39%.

Q: Which “hERG current change (%, negative = inhibition) at 10uM” value does the source give for `COc1ccc(NC(=O)N(CCCN(C)C)Cc2cc3cc(OC)ccc3[nH]c2=O)cc1` here?
A: Its value is -38.5%.

Q: How did the “hERG current change (%, negative = inhibition) at 10uM” value turn out when `COc1cc(Cl)c(C)cc1NC(=O)CSc1cc(Cl)ccc1Cl` was run?
A: The value was 7.31%.

Q: For `CCCn1c2c(c(=N)c3c1CCC3)CCC2.I`, which “hERG current change (%, negative = inhibition) at 10uM” value is on record?
A: The value was 7.05%.

Q: How did the “hERG current change (%, negative = inhibition) at 10uM” value turn out when `O=C(Nc1ccc(Cc2ccc(NC(=O)C3CC3)c(O)c2)cc1O)C1CC1` was run?
A: The value was 8.31%.

Q: With `O=C(CSc1ccccc1)N1CCCC(N2CCN(c3ccccc3)CC2)C1` (stereo not drawn) as the molecule, how does the “hERG current change (%, negative = inhibition) at 10uM” value read?
A: Its value is -33.7%.

Q: Which “hERG current change (%, negative = inhibition) at 10uM” value does the source give for `CN(Cc1nccn1C)C(=O)c1ccc(OC2CCN(CCc3ccccc3)CC2)cc1` here?
A: Its value is -38.3%.

Q: For `Cc1cc(Cl)ccc1OCCCC(=O)N1CCN(C)CC1`, which “hERG current change (%, negative = inhibition) at 10uM” value is on record?
A: Its value is -30%.

Q: For `CN1CCN(c2ccc(NC(=O)COc3cccc4ccccc34)cc2)CC1`, which “hERG current change (%, negative = inhibition) at 10uM” value is on record?
A: Its value is -65.4%.

Q: `COc1ccccc1NC(=O)CN(Cc1ccco1)C(=O)c1ccc(Cl)nc1` was tested. Which “hERG current change (%, negative = inhibition) at 10uM” value did it give?
A: Its value is -28.4%.

Q: With `CCc1cc(=O)[nH]c(SCC(=O)Nc2cc(C)on2)n1` as the molecule, how does the “hERG current change (%, negative = inhibition) at 10uM” value read?
A: Its value is -4.55%.

Q: Which “hERG current change (%, negative = inhibition) at 10uM” value does the source give for `COc1ccc(CNCCc2ccc3c(c2)OCO3)cc1Br.O=C(O)C(=O)O` here?
A: The value was -50.5%.

Q: With `CCOP(=O)(OCC)c1nc(-c2ccccc2)oc1N1CCCCC1` as the molecule, how does the “hERG current change (%, negative = inhibition) at 10uM” value read?
A: Its value is 4.4%.

Q: With `COc1ccccc1C(=O)NCC(c1ccco1)N1CCc2ccccc21` (stereo not drawn) as the molecule, how does the “hERG current change (%, negative = inhibition) at 10uM” value read?
A: Its value is -6.41%.

Q: For `O=C(Nc1cccc(Cl)c1)/C(=C\c1cccnc1)NC(=O)c1ccco1`, which “hERG current change (%, negative = inhibition) at 10uM” value is on record?
A: Its value is -67%.

Q: With `COc1cc(C(=O)N2CCC(c3nc(-c4cccnc4)no3)CC2)cc(OC)c1OC` as the molecule, how does the “hERG current change (%, negative = inhibition) at 10uM” value read?
A: Its value is -8.08%.

Q: `COc1cc(CNCCCN2CCOCC2)c(Br)cc1OCC(=O)Nc1ccccc1C` was tested. Which “hERG current change (%, negative = inhibition) at 10uM” value did it give?
A: The value was -15.3%.

Q: Which “hERG current change (%, negative = inhibition) at 10uM” value does the source give for `COc1ccc(N2CCN(C(=O)CCc3nc(-c4ccc(C)cc4)no3)CC2)cc1` here?
A: The value was -14.1%.

Q: With `CCOC(=O)C1(CC2CCCCO2)CCN(C(=O)Nc2ccc(SC)cc2)CC1` (stereo not drawn) as the molecule, how does the “hERG current change (%, negative = inhibition) at 10uM” value read?
A: The value was 2.65%.

Q: For `CC1(C)Cc2c(cnn2-c2ccccc2)C(NC(=O)CCc2ccncc2)C1` (stereo not drawn), which “hERG current change (%, negative = inhibition) at 10uM” value is on record?
A: The value was -68.8%.

Q: For `CC#CC[N+](C)(C)CCCCCCCCCC.[Br-]`, which “hERG current change (%, negative = inhibition) at 10uM” value is on record?
A: The value was -48.8%.

Q: For `Cc1ccccc1NC(=O)N1CCN(c2ncccn2)CC1`, which “hERG current change (%, negative = inhibition) at 10uM” value is on record?
A: The value was 4.15%.

Q: With `CCOC(=O)C1CCCN(S(=O)(=O)c2ccc3c4c2CC(=O)N4CC(C)S3)C1` (stereo not drawn) as the molecule, how does the “hERG current change (%, negative = inhibition) at 10uM” value read?
A: Its value is -0.356%.

Q: With `Cc1nn(-c2ccccc2)c2[nH]c(=O)c(CNCc3ccc4c(c3)OCO4)cc12` as the molecule, how does the “hERG current change (%, negative = inhibition) at 10uM” value read?
A: The value was -28.7%.

Q: With `CCN1CCN(S(=O)(=O)c2ccc(C)c([N+](=O)[O-])c2)CC1` as the molecule, how does the “hERG current change (%, negative = inhibition) at 10uM” value read?
A: Its value is -0.352%.

Q: `CC(C)(C)c1cc(CN2CCCC(O)C2)c(O)c(C(C)(C)C)c1` (stereo not drawn) was tested. Which “hERG current change (%, negative = inhibition) at 10uM” value did it give?
A: Its value is -13.9%.

Q: With `Cc1ccccc1-n1ncc2c1CC(C)(C)CC2NC(=O)CN1CCCC1=O` (stereo not drawn) as the molecule, how does the “hERG current change (%, negative = inhibition) at 10uM” value read?
A: Its value is 9.7%.
